Measurements: the supplement of paper PMC10849652
The full data set covers some 8,800 targets. This sample favours those with a hit. About 0.5% of all pairs of compound and target were hits. A number with no mark means an inactive call.

Assays:
Test in all cases: log2 fold change, soluble protein after heating vs DMSO (PISA); higher = thermal stabilisation; K562 lysate, 10 uM; active = over 0.2 and 3.5 SD of the protein, either way, in both replicates (recomputed)
vemurafenib = compound: CCCS(=O)(=O)Nc1ccc(F)c(C(=O)c2c[nH]c3ncc(-c4ccc(Cl)cc4)cc23)c1F [vemurafenib]
Method in brief: (§1)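 Log-two fold change in thermal stability relative to solvent controls is reported from duplicates. For each sample, crude K562 extract from dounce-homogenised pellets in PBS pH 7.4 with 1 mM MgCl2, at 1 mg/mL protein, was treated with 10 μM compound for 30 min. Aliquots heated for 3 min across 48°C-58°C were pooled, brought to 0.5% NP-40 at 4°C and cleared at 21,000xg for 90 min. The supernatant was quantified by TMTpro 16plex LC-MS/MS with channel sums equalised.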

[1] = compound: CCCS(=O)(=O)Nc1ccc(F)c(C(=O)c2c[nH]c3ncc(Cl)cc23)c1F
Method in brief: as §1

barasertib = compound: CCN(CCCOc1ccc2c(Nc3cc(CC(=O)Nc4cccc(F)c4)[nH]n3)ncnc2c1)CCOP(=O)(O)O [barasertib]
Method in brief: as §1

[2] = compound: CC[C@@H]1C(=O)N(C)c2cnc(Nc3ccc(C(=O)NC4CCN(C)CC4)cc3OC)nc2N1C1CCCC1
Method in brief: as §1

volasertib = compound: CC[C@@H]1C(=O)N(C)c2cnc(Nc3ccc(C(=O)N[C@H]4CC[C@H](N5CCN(CC6CC6)CC5)CC4)cc3OC)nc2N1C(C)C [volasertib]
Method in brief: as §1

[3] = compound: CCn1c(C(=O)N(C2CC2)C2CC2)cc2c3c(ncn3C)c(Nc3cc(C)n(C)n3)nc21
Method in brief: as §1

[4] = compound: CCn1cc(-c2ccnc3[nH]c(-c4cccc(CN(C)C)c4)cc23)c(-c2ccc(NC(=O)N(C)C)cc2)n1
Method in brief: as §1

[5] = compound: CN1CCC(CNc2ccc3ncc(-c4cccc(OC(F)(F)F)c4)n3n2)CC1
Method in brief: as §1

saracatinib = compound: CN1CCN(CCOc2cc(OC3CCOCC3)c3c(Nc4c(Cl)ccc5c4OCO5)ncnc3c2)CC1 [saracatinib]
Method in brief: as §1

sotrastaurin = compound: CN1CCN(c2nc(C3=C(c4c[nH]c5ccccc45)C(=O)NC3=O)c3ccccc3n2)CC1 [sotrastaurin]
Method in brief: as §1

Chain of UniProt A6NFQ2 (A6NFQ2 whole entry, looked up): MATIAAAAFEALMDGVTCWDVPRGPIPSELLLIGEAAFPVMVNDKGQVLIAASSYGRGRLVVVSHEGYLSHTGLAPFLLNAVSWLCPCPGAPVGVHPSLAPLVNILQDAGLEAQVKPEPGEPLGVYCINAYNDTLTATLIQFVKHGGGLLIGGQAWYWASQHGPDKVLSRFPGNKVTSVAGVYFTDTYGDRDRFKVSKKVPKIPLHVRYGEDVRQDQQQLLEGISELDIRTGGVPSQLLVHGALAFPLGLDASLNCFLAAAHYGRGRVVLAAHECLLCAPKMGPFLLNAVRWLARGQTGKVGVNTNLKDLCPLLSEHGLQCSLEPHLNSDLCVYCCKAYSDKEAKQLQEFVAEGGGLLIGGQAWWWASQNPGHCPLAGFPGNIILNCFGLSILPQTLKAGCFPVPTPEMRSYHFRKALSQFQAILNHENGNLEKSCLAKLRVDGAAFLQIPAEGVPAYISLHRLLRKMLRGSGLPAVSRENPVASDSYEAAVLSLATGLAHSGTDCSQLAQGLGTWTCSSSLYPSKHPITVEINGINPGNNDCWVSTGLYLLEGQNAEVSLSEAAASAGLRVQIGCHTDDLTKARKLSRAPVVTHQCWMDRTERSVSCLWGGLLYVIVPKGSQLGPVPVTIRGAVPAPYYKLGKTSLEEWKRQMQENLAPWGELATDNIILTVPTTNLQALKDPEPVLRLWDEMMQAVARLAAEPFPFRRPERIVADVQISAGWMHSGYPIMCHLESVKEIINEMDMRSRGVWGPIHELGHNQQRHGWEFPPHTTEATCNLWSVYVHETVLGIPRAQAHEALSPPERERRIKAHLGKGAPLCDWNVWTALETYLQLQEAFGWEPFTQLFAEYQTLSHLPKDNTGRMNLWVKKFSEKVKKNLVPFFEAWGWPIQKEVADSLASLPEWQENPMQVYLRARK
Chain of UniProt Q9H892 (Q9H892 whole entry, looked up): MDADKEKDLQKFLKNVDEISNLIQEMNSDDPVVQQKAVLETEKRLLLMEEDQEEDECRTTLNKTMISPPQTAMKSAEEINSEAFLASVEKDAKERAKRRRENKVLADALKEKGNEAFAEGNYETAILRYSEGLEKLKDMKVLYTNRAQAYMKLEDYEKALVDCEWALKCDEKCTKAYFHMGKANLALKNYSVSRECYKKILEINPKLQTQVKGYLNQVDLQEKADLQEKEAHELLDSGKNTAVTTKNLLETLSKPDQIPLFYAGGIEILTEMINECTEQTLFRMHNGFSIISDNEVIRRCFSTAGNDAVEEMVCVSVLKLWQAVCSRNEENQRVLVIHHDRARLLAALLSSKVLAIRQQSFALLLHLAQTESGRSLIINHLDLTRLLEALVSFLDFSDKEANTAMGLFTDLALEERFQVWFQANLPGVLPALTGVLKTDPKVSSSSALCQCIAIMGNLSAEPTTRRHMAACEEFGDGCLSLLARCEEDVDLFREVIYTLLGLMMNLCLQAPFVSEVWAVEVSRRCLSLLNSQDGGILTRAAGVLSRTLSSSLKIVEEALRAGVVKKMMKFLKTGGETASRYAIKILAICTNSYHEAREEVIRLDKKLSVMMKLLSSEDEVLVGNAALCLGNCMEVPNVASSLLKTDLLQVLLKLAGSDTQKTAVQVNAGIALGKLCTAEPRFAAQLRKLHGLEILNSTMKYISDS
Chain of UniProt Q6YHU6 (Q6YHU6 whole entry, looked up): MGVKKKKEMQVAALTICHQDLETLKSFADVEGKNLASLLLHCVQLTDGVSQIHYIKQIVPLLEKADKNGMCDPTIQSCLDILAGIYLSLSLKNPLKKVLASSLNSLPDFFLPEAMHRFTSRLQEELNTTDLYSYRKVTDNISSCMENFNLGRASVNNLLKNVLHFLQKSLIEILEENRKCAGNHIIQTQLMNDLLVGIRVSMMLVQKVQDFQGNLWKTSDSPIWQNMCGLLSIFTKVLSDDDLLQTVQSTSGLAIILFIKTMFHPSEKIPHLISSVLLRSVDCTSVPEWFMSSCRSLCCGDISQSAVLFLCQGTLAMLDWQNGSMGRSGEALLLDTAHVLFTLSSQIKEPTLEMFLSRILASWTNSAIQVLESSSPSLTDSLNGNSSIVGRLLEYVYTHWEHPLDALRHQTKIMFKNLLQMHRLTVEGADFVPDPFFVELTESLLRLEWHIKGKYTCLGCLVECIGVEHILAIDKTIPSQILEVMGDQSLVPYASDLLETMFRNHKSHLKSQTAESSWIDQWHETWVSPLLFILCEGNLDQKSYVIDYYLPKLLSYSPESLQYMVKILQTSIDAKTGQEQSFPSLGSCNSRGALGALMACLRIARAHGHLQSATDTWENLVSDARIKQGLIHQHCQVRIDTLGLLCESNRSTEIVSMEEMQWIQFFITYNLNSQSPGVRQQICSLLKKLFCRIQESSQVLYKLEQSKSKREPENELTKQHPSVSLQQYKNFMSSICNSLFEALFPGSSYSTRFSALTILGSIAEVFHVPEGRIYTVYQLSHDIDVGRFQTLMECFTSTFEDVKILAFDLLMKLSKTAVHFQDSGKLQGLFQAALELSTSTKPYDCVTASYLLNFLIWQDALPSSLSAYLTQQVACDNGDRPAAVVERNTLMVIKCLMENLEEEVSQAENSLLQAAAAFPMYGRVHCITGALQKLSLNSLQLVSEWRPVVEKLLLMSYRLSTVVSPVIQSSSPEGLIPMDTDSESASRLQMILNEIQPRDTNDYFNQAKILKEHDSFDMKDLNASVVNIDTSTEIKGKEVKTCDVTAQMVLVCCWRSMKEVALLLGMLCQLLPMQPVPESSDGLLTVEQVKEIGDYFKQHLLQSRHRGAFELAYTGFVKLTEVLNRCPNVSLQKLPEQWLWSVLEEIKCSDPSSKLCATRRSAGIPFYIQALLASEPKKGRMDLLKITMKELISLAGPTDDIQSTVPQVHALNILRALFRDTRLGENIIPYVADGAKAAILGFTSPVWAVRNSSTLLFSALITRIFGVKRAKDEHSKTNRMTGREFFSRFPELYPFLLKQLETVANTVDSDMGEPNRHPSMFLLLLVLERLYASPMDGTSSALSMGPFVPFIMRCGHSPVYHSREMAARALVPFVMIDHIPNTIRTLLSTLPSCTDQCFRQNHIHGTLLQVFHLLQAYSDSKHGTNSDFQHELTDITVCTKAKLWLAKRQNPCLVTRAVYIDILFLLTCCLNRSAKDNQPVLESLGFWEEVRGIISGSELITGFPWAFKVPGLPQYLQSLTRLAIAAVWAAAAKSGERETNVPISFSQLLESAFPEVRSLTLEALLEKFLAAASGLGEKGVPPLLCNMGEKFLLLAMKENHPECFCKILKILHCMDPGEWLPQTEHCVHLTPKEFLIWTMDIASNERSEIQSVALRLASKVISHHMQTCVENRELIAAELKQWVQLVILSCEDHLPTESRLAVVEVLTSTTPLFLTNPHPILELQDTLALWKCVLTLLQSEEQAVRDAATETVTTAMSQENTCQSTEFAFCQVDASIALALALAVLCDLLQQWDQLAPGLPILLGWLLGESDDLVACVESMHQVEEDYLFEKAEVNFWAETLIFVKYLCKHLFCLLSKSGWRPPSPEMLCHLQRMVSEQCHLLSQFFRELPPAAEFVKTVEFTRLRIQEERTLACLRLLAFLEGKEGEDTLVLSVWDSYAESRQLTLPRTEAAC
Chain of UniProt P22314 (P22314 whole entry, looked up): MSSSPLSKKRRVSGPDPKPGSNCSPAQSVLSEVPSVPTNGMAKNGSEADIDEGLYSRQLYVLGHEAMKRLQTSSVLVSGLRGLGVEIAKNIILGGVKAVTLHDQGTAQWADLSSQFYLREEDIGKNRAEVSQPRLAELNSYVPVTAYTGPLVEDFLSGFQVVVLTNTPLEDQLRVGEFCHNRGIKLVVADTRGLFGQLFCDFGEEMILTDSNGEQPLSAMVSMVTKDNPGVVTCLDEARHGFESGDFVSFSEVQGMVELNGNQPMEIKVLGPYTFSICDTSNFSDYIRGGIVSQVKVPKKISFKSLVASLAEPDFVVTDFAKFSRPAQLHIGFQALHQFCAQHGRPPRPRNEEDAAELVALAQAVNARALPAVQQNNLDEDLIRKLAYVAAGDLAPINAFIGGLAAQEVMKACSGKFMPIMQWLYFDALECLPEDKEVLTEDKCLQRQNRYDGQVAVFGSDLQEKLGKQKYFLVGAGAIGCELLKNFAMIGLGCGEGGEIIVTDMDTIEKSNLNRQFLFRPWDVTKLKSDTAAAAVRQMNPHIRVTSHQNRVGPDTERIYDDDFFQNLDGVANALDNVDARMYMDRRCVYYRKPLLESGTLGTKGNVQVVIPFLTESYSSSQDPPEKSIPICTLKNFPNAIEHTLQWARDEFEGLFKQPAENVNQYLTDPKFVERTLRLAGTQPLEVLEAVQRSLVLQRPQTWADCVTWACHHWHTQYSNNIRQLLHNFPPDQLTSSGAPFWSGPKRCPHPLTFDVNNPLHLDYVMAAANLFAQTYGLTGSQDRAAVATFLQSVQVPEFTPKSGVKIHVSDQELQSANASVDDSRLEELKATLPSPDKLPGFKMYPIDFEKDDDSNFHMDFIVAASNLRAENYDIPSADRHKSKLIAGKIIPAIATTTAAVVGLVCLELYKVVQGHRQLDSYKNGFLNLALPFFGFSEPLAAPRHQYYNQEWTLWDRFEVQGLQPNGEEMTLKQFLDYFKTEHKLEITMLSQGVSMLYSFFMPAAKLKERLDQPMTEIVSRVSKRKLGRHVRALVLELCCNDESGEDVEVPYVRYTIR
Chain of UniProt P61960 (P61960 whole entry, looked up): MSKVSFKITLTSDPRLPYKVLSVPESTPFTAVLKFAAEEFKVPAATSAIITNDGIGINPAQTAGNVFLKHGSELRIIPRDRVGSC
Chain of UniProt Q96BS2 (Q96BS2 whole entry, looked up): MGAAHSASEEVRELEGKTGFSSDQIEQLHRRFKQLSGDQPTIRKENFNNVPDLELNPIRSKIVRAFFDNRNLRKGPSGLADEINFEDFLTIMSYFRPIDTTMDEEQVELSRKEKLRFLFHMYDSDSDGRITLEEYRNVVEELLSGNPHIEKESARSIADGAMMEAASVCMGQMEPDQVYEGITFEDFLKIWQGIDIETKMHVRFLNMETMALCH

| Target | log2 fold change (vemurafenib) | log2 fold change [1] | log2 fold change (barasertib) | log2 fold change [2] | log2 fold change (volasertib) | log2 fold change [3] | log2 fold change [4] | log2 fold change [5] | log2 fold change (saracatinib) | log2 fold change (sotrastaurin) |
| --- | --- | --- | --- | --- | --- | --- | --- | --- | --- | --- |
| TUBB6 (UniProt Q9BUF5) | 0.007 | 0.002 | -0.015 | 0.003 | -0.068 | -0.007 | -0.019 | 0.014 | 0.032 | -0.024 |
| TMPO (UniProt P42166) | 0.027 | -0.004 | 0.04 | -0.041 | -0.025 | 0.033 | 0.026 | 0.003 | -0.017 | -0.161 |
| TOX4 (UniProt O94842) | -0.019 | 0.005 | 0.017 | 0.06 | -0.027 | -0.018 | -0.235 | 0.147 | 0.041 | 0.005 |
| UBP1 (UniProt Q9NZI7) | -0.014 | 0.117 | 0.008 | 0.01 | -0.017 | 0.007 | 0.228 (active) | -0.24 | -0.008 | -0.063 |
| TROAP (UniProt Q12815) | 0.113 | 0.146 | 0.053 | 0.063 | 0.31 | 0.043 | -0.03 | 0.042 | 0.014 | 0.002 |
| TPP2 (UniProt P29144) | -0.015 | 0.01 | -0.024 | -0.016 | -0.023 | 0.009 | 0.025 | -0.012 | -0.016 | -0.009 |
| TK1 (UniProt P04183) | 0.022 | 0.013 | -0.007 | 0.009 | 0.031 | -0.008 | -0.124 | 0.104 | -0.002 | 0.002 |
| TPST2 (UniProt O60704) | 0.053 | 0.009 | 0.097 | 0.075 | -0.024 | -0.011 | -0.851 (active) | 0.188 | 0.011 | 0.065 |
| TCAF2 (UniProt A6NFQ2) | 0.052 | 0.041 | -0.048 | -0.027 | -0.049 | 0.045 | 0.003 | -0.05 | 0.004 | -0.017 |
| UBR3 isoform 4 (UniProt Q6ZT12) | 0.035 | -0.001 | 0.026 | -0.033 | -0.091 | -0.011 | -0.015 | -0.044 | 0.044 | 0.009 |
| TRIM23 (UniProt P36406) | 0.077 | -0.038 | 0.119 | 0.115 | -0.03 | 0.316 | -0.28 | 0.073 | 0.096 | 0.01 |
| TMEM164 (UniProt Q5U3C3) | 0.179 | 0.108 | 0.039 | 0.176 | 0.08 | -0.186 | -0.827 (active) | 0.262 | 0.062 | -0.084 |
| TUBGCP5 (UniProt Q96RT8) | -0.023 | -0.351 | -0.057 | -0.204 | 0 | 0.004 | -0.06 | 0.088 | -0.075 | 0.033 |
| THADA (UniProt Q6YHU6) | -0.006 | 0.007 | 0.038 | -0.028 | -0.037 | 0.019 | -0.029 | 0.02 | 0.029 | 0.037 |
| UBA1 (UniProt P22314) | 0.018 | 0.005 | 0.023 | -0.063 | -0.036 | -0.006 | -0.027 | 0.004 | -0.02 | 0.008 |
| TELO2 (UniProt Q9Y4R8) | 0.063 | 0 | 0.088 | -0.073 | -0.071 | 0.048 | -0.017 | -0.043 | 0 | 0.037 |
| TTC5 (UniProt Q8N0Z6) | 0.016 | 0.017 | -0.014 | -0.03 | -0.014 | 0.018 | -0.111 | 0.054 | 0.005 | 0.007 |
| UBR1 (UniProt Q8IWV7) | -0.018 | 0.025 | 0.054 | -0.032 | -0.07 | 0.03 | -0.046 | -0.038 | 0.019 | 0.004 |
| TOE1 (UniProt Q96GM8) | 0.052 | 0.018 | -0.053 | -0.051 | -0.031 | -0.042 | -0.022 | -0.005 | -0.029 | 0.007 |
| TESC (UniProt Q96BS2) | 0.045 | 0.029 | 0.291 (active) | 0.047 | 0.036 | -0.004 | 0.109 | -0.023 | 0.063 | 0.012 |
| TBCE (UniProt Q15813) | 0.04 | 0.015 | 0.024 | -0.065 | -0.082 | 0.048 | -0.044 | -0.023 | 0.013 | 0.001 |
| TRNAU1AP (UniProt Q9NX07) | -0.335 (active) | 0.007 | 0.059 | 0.062 | -0.041 | 0.04 | -0.264 | 0.031 | 0.027 | -0.027 |
| TTC12 isoform 2 (UniProt Q9H892) | 0.025 | 0.061 | 0.053 | -0.049 | 0.063 | -0.121 | -0.208 | 0.079 | 0.038 | -0.055 |
| TBC1D2B (UniProt Q9UPU7) | 0.037 | 0.014 | 0.001 | 0.012 | -0.099 | -0.018 | 0.004 | -0.041 | 0.033 | 0.062 |
| TYMS (UniProt P04818) | -0.009 | 0.006 | 0.022 | -0.053 | -0.041 | -0.004 | -0.035 | -0.064 | 0 | 0.008 |
| UFM1 (UniProt P61960) | -0.249 | -0.035 | 0.039 | 0.044 | 0.047 | 0.014 | 0.491 | -0.338 | 0.016 | 0.028 |
| TRIM33 isoform 2 (UniProt Q9UPN9) | -0.018 | -0.003 | 0.009 | -0.008 | -0.039 | 0.023 | -0.132 | 0.05 | 0.027 | 0.043 |
| TUT4 (UniProt Q5TAX3) | 0.091 | -0.007 | 0.024 | -0.021 | -0.06 | 0.031 | -0.085 | 0.083 | -0.01 | 0.035 |
| TMEM87B (UniProt Q96K49) | -0.004 | 0.047 | 0.091 | 0.018 | 0.005 | -0.006 | 0.074 | -0.032 | -0.166 | 0.026 |
| TUBA3C (UniProt P0DPH7) | 0.037 | 0.021 | -0.011 | -0.041 | -0.026 | 0.012 | -0.062 | -0.013 | 0.013 | 0.048 |
